Measurements: PubChem BioAssay
The source made the active and inactive calls.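 Rule for the calls, unless noted: active = inhibition above 20% together with a positive visual image hit; inconclusive = visual image hit but inhibition not above 20%; inactive = no visual image hit.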

Assays:
[1] = inhibitors of TNFa-induced NFkB p65 translocation, primary screen, imaging, HUVEC, MLSMR starter and 10KST1 sets (AID 438); details: HUVEC TNFa-induced p65 nuclear translocation; cell count: measured here: nuclei count (cytotoxicity indicator), at 2.08 µM; inhibition: at 2 µM, stronger effect = higher value, 0% TNFa-plus-vehicle, 100% no-TNFa wells;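 note: compound added about 3h40 before a 20 min TNFalpha stimulation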;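 for inhibition: signal is the nuclear over cytoplasmic p65 intensity ratio per well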
[2] = inhibitors of mutant huntingtin aggregation, primary screen, imaging, exon1htt(103Q)mCFP cells, high-content imaging (AID 483;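 active = visual image review flags a hit and inhibition of aggregation exceeds 20%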;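 note: compound exposure lasted 3 days before fixation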;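 for nuclei count: percent of the per-plate median nuclei count of sample wells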); details: exon1htt(103Q)mCFP cell line, aggregate imaging, at 2 µM; inhibition of aggregation: stronger effect = higher value; nuclei count: measured here: cell count, toxicity
[3] = inhibitors of E-selectin induction by TNFa, primary screen, imaging, HUVEC, immunofluorescence, MLSMR starter and 10KST1 sets (AID 487;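 active = visually confirmed hit in the image check and inhibition above 20%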;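 for inhibition: signal is fraction of cell area covered by stained E-selectin grains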;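 for nuclei count: 100% = median nuclei count of all wells on the same plate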); details: HUVEC TNFalpha-induced E-selectin immunofluorescence imaging, at 2 µM; inhibition: stronger effect = higher value; nuclei count: measured here: cell number, toxicity
[4] = biological target: Voltage-gated potassium channel subunit beta-2 (Rattus norvegicus) (UniProt P62483); experiment: KvBeta enzyme negative modulators, primary screen, biochemical, NADPH fluorescence (AID 622;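 active = fluorescence slope higher than the sample average by over 3 SD, cut at about -0.22 in these data, passing the limit was not always enough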;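 note: slope of raw intensity against log time taken from 70 to 1610 s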); details: recombinant KvBeta, 4-cyanobenzaldehyde reduction, at 10 µM, stronger effect = higher value
Sequence of Voltage-gated potassium channel subunit beta-2 (Rattus norvegicus) (P62483 whole entry, looked up): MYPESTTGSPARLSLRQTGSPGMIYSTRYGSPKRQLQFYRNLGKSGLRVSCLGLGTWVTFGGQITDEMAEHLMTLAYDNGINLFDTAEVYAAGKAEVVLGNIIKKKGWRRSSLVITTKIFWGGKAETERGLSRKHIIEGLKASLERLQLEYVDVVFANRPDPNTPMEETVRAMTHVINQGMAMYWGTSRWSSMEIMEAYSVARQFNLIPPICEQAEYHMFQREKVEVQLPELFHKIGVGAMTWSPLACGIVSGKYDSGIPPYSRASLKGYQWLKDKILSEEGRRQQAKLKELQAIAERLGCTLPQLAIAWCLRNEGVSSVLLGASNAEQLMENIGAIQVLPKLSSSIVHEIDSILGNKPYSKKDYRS

[5] = biological target: Voltage-gated potassium channel subunit beta-2 (Rattus norvegicus) (UniProt P62483); experiment: KvBeta positive modulators, primary screen, biochemical, NADPH fluorescence (AID 623;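 active = NADPH fluorescence slope more negative than the mean of all samples by about 3 SD, 99.7% confidence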;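 note: fluorescence intensity change per second fitted from 20 to 320 s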); details: Recombinant KvBeta, NADPH fluorescence decrease slope, 10 min; at 10 µM; stronger effect = lower value
[6] = biological target: Alpha-2C adrenergic receptor (Homo sapiens) (UniProt P18825); experiment: modulators of alpha2C/GIRK thallium flux, primary screen, cell-based, HEK293 alpha2C/GIRK1/2 (AID 624;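 active = fluorescence slope after compound addition differing from the mean of all screened samples at 99.7% confidence, in either direction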;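 note: slope of fluorescence ratio to pre-addition baseline per second over 15 to 24 s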); details: thallium flux BTC fluorescence, at 10 µM, actives lie on both sides
Sequence of Alpha-2C adrenergic receptor (Homo sapiens) (P18825 whole entry, looked up): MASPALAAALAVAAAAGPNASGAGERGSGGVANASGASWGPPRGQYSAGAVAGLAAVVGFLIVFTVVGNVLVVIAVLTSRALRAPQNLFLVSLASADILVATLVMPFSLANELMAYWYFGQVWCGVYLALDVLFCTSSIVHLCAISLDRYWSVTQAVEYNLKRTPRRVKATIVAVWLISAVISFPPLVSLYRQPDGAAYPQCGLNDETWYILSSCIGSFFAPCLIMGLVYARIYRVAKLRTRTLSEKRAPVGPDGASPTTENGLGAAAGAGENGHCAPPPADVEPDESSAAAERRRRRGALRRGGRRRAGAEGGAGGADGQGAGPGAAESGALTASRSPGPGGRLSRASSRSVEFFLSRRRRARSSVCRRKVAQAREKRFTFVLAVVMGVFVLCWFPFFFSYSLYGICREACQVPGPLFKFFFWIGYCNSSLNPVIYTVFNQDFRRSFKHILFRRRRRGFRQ

[7] = inhibitors of Sendai virus-induced IRF3 signaling, primary screen, TLR/RLR signaling modifier project, cell-based, Sendai virus stimulus, luciferase, 10K MLSCN set (AID 602276;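 active = inhibition at or above 50% at 10 µM; inactive = inhibition below 50%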;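 note: firefly luciferase from ISG56 promoter only with Renilla not read in this screen; 0% = Sendai virus plus DMSO and 100% = medium plus DMSO without virus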); details: HEK293 RL24 IRF3 luciferase reporter, at 10 µM, stronger effect = higher value
[8] = inhibitors of poly I:C-induced TLR3 signaling, primary screen, cell-based, poly I:C stimulus, luciferase, 10K MLSCN set (AID 602277;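 active = inhibition of the reporter signal at or above 50%; inactive = inhibition below 50%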); details: HEK293-TLR3 RL24 IRF3 luciferase reporter, at 10 µM, stronger effect = higher value

| Structure (SMILES) | cell count [1] | inhibition [1] | inhibition of aggregation [2] | nuclei count [2] | inhibition [3] | nuclei count [3] | fluorescence slope [4] | NADPH fluorescence slope [5] | slope [6] | inhibition [7] | inhibition [8] |
| --- | --- | --- | --- | --- | --- | --- | --- | --- | --- | --- | --- |
| CC(=O)c1ccc(OCC(O)CN2CC(C)OC(C)C2)cc1 (stereo not given) | 310 | 8.6% (inactive) | 15% (inactive) | 92.4% | 0.4% (inactive) | 98.9% | -0.613 (inactive) | 9.2e-06 (inactive) | 0.00724 (inactive) | 9.28% (inactive) | 16.8% (inactive) |
| CC(C)C(=O)Nc1ccc(C(=O)NCc2cccnc2)cc1 | 393 | 9.4% (inactive) | 10% (inactive) | 102% | -115% (inactive) | 109% | -0.598 (inactive) | 1.1e-05 (inactive) | 0.00588 (inactive) | -10.7% (inactive) | -31.6% (inactive) |
| c1ccn2c(SCc3cn4ccsc4n3)nnc2c1 | 586 | -7.3% (inactive) | 19.5% (inactive) | 90.6% | -20.5% (inactive) | 111% | -0.544 (inactive) | 2.4e-05 (inactive) | 0.00536 (inactive) | -1.63% (inactive) | -34.1% (inactive) |
| CCOC(=O)c1[nH]c(C)c(C(=O)NCC2CCCO2)c1C (stereo not given) | 390 | 2.8% (inactive) | 5.8% (inactive) | 103% | -13.6% (inactive) | 86.3% | -0.608 (inactive) | -7.6e-06 (inactive) | 0.00577 (inactive) | 8.72% (inactive) | 14.8% (inactive) |
| O=C(c1c(Cl)nc2sccn12)N(C(=O)c1c(Cl)nc2sccn12)c1ccc(Cl)cn1 | 819 | 3.8% (inactive) | -20.1% (inactive) | 103% | -97.4% (inactive) | 126% | -0.465 (inactive) | 7.2e-06 (inactive) | 0.00593 (inactive) | -31.5% (inactive) | -77.8% (inactive) |
| COc1ccc(NC(=O)CSc2nc3c(c(=O)n2-c2ccccc2OC)SCC3)cc1 | 726 | -6.7% (inactive) | -10.4% (inactive) | 107% | -25.6% (inactive) | 106% | -0.568 (inactive) | -5.1e-05 (inactive) | 0.00646 (inactive) | 4.03% (inactive) | 31% (inactive) |
| CC(=O)Nc1ccc(S(=O)(=O)NCC(C)NS(=O)(=O)c2ccc(NC(C)=O)cc2)cc1 (stereo not given) | 572 | -9.7% (inactive) | 18.1% (inactive) | 76% | -204% (inactive) | 95.1% | -0.442 (inactive) | 4.4e-05 (inactive) | 0.0079 (inactive) | -11.9% (inactive) | -13.4% (inactive) |
| Cc1ccc(C)c(-n2c(CNC(=O)c3ccco3)nnc2SCC(=O)Nc2nnc(C)s2)c1 | 656 | -6.4% (inactive) | 20.8% (inactive) | 99.5% | 3.7% (inactive) | 120% | -0.528 (inactive) | -3e-05 (inactive) | 0.0063 (inactive) | 14.2% (inactive) | 36.2% (inactive) |
| CCOC(=O)c1c(NC(=O)Cn2c(=O)oc3ccccc32)oc(C)c1C(C)=O | 365 | -5.4% (inactive) | -18.8% (inactive) | 74.1% | 1.9% (inactive) | 119% | -0.484 (inactive) | 1.5e-05 (inactive) | 0.00454 (inactive) | 5.7% (inactive) | 11.9% (inactive) |
| Cc1ccc(OCCC(=O)OCC(=O)C(C)(C)C)cc1 | 542 | -8.3% (inactive) | -6.7% (inactive) | 101% | -9.5% (inactive) | 131% | -0.365 (inactive) | -5.3e-05 (inactive) | 0.0062 (inactive) | 12.7% (inactive) | 27.5% (inactive) |
| COc1ccc(-c2nc(C(N)=O)c3[nH]c(=O)n(-c4cccc(Cl)c4)c3n2)cc1OC | 743 | -1% (inactive) | 7.2% (inactive) | 100% | -63.8% (inactive) | 114% | -0.521 (inactive) | -3e-05 (inactive) | 0.00698 (inactive) | 3.83% (inactive) | 6.23% (inactive) |
| CCOC(=O)C1CCN(c2cc(C)nc3cc(-c4cccc(F)c4)nn23)CC1 | 675 | -4.7% (inactive) | 12% (inactive) | 97.8% | -82.8% (inactive) | 99.1% | -0.35 (inactive) | -1.5e-05 (inactive) | 0.00523 (inactive) | -8.57% (inactive) | -12.2% (inactive) |
| CN1C(=O)C(CC(=O)N2CCN(C(c3ccccc3)c3ccccc3)CC2)N(C)C1=O (stereo not given) | 281 | -2.3% (inactive) | 9.8% (inactive) | 97.2% | 20.6% (inactive) | 118% | -0.288 (inactive) | 5.9e-06 (inactive) | 0.00745 (inactive) | 1.7% (inactive) | 22.8% (inactive) |
| COCCCN(C)C1CCN(C(=O)Nc2ccc(F)cc2)CC1 | 610 | -1.3% (inactive) | -8.7% (inactive) | 108% | -49.7% (inactive) | 102% | -0.582 (inactive) | -1.9e-06 (inactive) | 0.00654 (inactive) | 11% (inactive) | 36.9% (inactive) |
| CC(C)NC(=O)CSCc1ccccc1Cl | 350 | 12.5% (inactive) | 6.1% (inactive) | 100% | -0.7% (inactive) | 110% | -0.5 (inactive) | -1.3e-05 (inactive) | 0.00508 (inactive) | 9.82% (inactive) | 0.78% (inactive) |
| COc1ccc(CNC(=O)CN(C(=O)c2ccc(CN3CCOCC3)o2)C2CCCC2)cc1 | 449 | 5.5% (inactive) | -0.5% (inactive) | 98.3% | -94.6% (inactive) | 107% | -0.613 (inactive) | -4.4e-05 (inactive) | 0.00446 (inactive) | 17.1% (inactive) | 11.7% (inactive) |
| CCCCn1c(=O)[nH]c(=O)c2c1nc(-c1ccncc1)n2CCOC | 542 | -15.4% (inactive) | -7.3% (inactive) | 107% | -19.9% (inactive) | 138% | -0.446 (inactive) | -4.3e-05 (inactive) | 0.00406 (inactive) | 0.301% (inactive) | 33.4% (inactive) |
| COc1ccccc1NC(=O)c1ccc(COc2ccccc2OC)o1 | 596 | -15.7% (inactive) | -20% (inactive) | 132% | -77.6% (inactive) | 107% | -0.605 (inactive) | 2.4e-05 (inactive) | 0.00349 (inactive) | 12.4% (inactive) | 4.47% (inactive) |
| O=C(Cn1ncc2c1-c1ccccc1OC2)N1CCN(c2ccccn2)CC1 | 631 | -1.1% (inactive) | -24.9% (inactive) | 131% | -55.8% (inactive) | 111% | -0.587 (inactive) | -5.3e-05 (inactive) | 0.00617 (inactive) | 3.72% (inactive) | 26.9% (inactive) |
| Nc1sccc1C(=O)c1ccc(Cl)cc1 | 403 | 0% (inactive) | 7.1% (inactive) | 92% | -146% (inactive) | 103% | -0.44 (inactive) | -2.6e-05 (inactive) | 0.00277 (inactive) | 2.24% (inactive) | 0.658% (inactive) |
| Cc1c(C(=O)OC2CCCCC2)[nH]c2c1C(=O)CC(C)(C)C2 | 342 | -8.9% (inactive) | -22% (inactive) | 108% | 14.6% (inactive) | 68.9% | -0.407 (inactive) | -9.3e-06 (inactive) | 0.00193 (inactive) | -3% (inactive) | -13.3% (inactive) |
| Cc1ccc(CCNC(=O)CC2Oc3ccc(C)cc3NC2=O)cc1 (stereo not given) | 644 | 5.5% (inactive) | -11.9% (inactive) | 105% | -33.5% (inactive) | 124% | -0.558 (inactive) | 1.2e-05 (inactive) | 0.00676 (inactive) | -18.4% (inactive) | 2.52% (inactive) |
| Cc1[nH]nc(N=CC2=C(O)CC(C)(C)CC2=O)c1-c1ccccc1 | 551 | -8.6% (inactive) | -3.5% (inactive) | 85.2% | 15.4% (inactive) | 95.3% | -0.344 (inactive) | -2.3e-05 (inactive) | 0.00489 (inactive) | -16.8% (inactive) | 13.8% (inactive) |
| COC(=O)C(C)Sc1nnc2n(-c3cccc(C)c3)c(=O)c3c4c(sc3n12)CCCC4 (stereo not given) | 660 | 9.4% (inactive) | 7.6% (inactive) | 101% | -1.2% (inactive) | 120% | -0.58 (inactive) | -3.5e-06 (inactive) | 0.00585 (inactive) | -16% (inactive) | -7.85% (inactive) |
| CCOC(=O)c1cnc(C(C)(C)C)[nH]c1=O | 328 | -6.5% (inactive) | -6.3% (inactive) | 109% | -109% (inactive) | 142% | -0.318 (inactive) | -4.2e-05 (inactive) | 0.00422 (inactive) | 10.2% (inactive) | 17.4% (inactive) |
